# From ChEMBL document CHEMBL3988442, “University of Dundee, Small-Polar-MMV Screening Library” (2021)
# About 900 (1.7%) of roughly 53,000 compounds showed an effect of 50% or more. Shown is part of a subset that was picked to be rich in strong results.
# System: Mycobacterium tuberculosis
# Test: Cornell - Phenotypic assay to identify agents that inhibit growth of Mycobacterium tuberculosis
# Type: functional
# Set-up: scale not given: direction of the effect not stated beside the values
# Details: 10 mM as filed; unlikely as a test dose
row,SMILES,Percent Effect [%]
1,Cc1cccc(NC(=O)N2CCC3(CCC(C(=O)N(C)C)O3)CC2)c1 (centres undefined),-3.897
2,CCN(Cc1ccncc1)CC1(O)CCN(C(=O)c2cccc(C)n2)C1 (centres undefined),-8.223
3,c1ccc(-c2nc3c(c(NCCc4c[nH]cn4)n2)CCNC3)cc1,96.35
4,COC(=O)[C@@H](NC(=O)c1coc(COc2cccc(F)c2)n1)C(C)C,30.38
5,O=c1oc2ccccc2n1CCN(CC1CCOC1)C1CC1 (centres undefined),23.76
6,NS(=O)(=O)NCc1cc(-c2ccco2)n(CC(F)(F)F)n1,5.494
7,O=C(O)C1(Oc2ccc3ccccc3c2)CCN(c2ncccn2)CC1,20.42
8,Cc1ccc(-n2cc(S(=O)(=O)Nc3cccc(C(=O)O)c3C)cn2)cc1,9.419
9,c1cc(-c2c[nH]nc2C2CCCCC2)nc(N2CCCCCC2)n1,77.63
10,CCCC1c2cccn2CCN1C(=O)Cn1cnc2sc(C)cc2c1=O (centres undefined),53.74
11,Cc1nn(CC(=O)N2CCN(c3ccncc3)CC2)c(C)c1Cl,1.786
12,CC(NC(=O)c1cc(-c2cccc(Cl)c2)no1)C(=O)N1CCCC1 (centres undefined),1.351
13,CO[C@@H]1CC[C@H]2[C@H]1OCCN2C(=O)COc1ccc(F)cc1,15.86
14,CC(C)(C)OC(=O)N1CCn2c(nnc2C2CCCNC2)C1 (centres undefined),-27.32
15,CN1CCCC1CCNC(=O)c1ccccc1-n1cc(CN)cn1 (centres undefined),7.916
16,Cl.O=C(NCCn1nc(C2CCNC2)c2cccnc21)c1ccccn1 (centres undefined),-9.907
17,CN(C)C(=O)[C@@H]1CCO[C@@H]2CCN(Cc3ccccc3)C[C@@H]21.O=C(O)C(F)(F)F,104.8
18,CCn1cc2c(n1)CN(Cc1ccc(F)cc1)CC2COCC1CC1.O=C(O)C(F)(F)F (centres undefined),11.94
19,COC(=O)c1ccc(C(=O)NCC(O)c2cccn2C)cc1 (centres undefined),64.24
20,COc1ccc(CN2CCC3(CCCN(C)C3=O)C2)c(Cl)c1OC (centres undefined),41.14
21,COc1ccc(CN(C)C(=O)NCc2c(C)cc(C)nc2OC)cc1,-10.68
22,Fc1cccnc1O[C@@H]1CN(Cc2ccccn2)[C@@H]2CCCO[C@@H]21.O=C(O)C(F)(F)F.O=C(O)C(F)(F)F,2.355

row,SMILES,Percent Effect [%]
1,CNC(=O)N1CCC(=Cc2ccccc2)CC1,50.2
2,CC(NC(=O)c1cc(-c2cccc(Cl)c2)no1)C(=O)N(C)C (centres undefined),9.545
3,COc1ccc2c(c1)CN(c1nc(C)cc(C)n1)CC2,63.12
4,CCCc1nc(N2CCN(CC)CC2)c2c(n1)c(C)nn2CC,19.74
5,O=C(O)C(F)(F)F.c1cnc(N2CCC3(CC2)CN(CC2CC2)c2ccccc23)nc1,32.03
6,COc1ccc(NC(=O)CNc2ccc(Br)cc2F)cc1,107.2
7,Cc1cnn(CCNCc2ccc(OCc3ccncc3)cc2)c1,-5.152
8,Cc1cnn(C2CCCN(C(=O)c3cc(C)sc3C)C2)c1 (centres undefined),1.503
9,Cc1cnn(CC2CCCN2Cc2noc(-c3ccccc3)n2)c1 (centres undefined),10.45
10,Cc1nccn1C1CCCN(C(=O)c2ccc3c(c2)nc(C)n3C)C1 (centres undefined),-4.275
11,CC(Nc1ccc2c(c1)CCC2)c1nc(C2CC2)no1 (centres undefined),27.18
12,Cc1ccc(N2CCCN(C(=O)c3n[nH]c4c3CCC4)CC2)nn1,19.39
13,Cc1cc(NC(=O)c2nc(N3CCCC3)ncc2Cl)nc(C(C)C)n1,24.2
14,Cc1noc(CN(Cc2ccc3c(c2)OCO3)C2CCCC2)n1,4.979
15,CS(=O)(=O)N1CCN(Cc2ccc(F)cc2Br)CC1,31.68
16,O=C(c1cc(Cn2ccc3ccccc32)[nH]n1)N1CCC[C@H]1CO,36.89
17,COc1cc(N2C[C@H]3CN(Cc4ccccn4)C[C@H]3C2)ncn1.O=C(O)C(F)(F)F,8.566
18,Cc1ccc(C(=O)N2CCSCC2)cc1NC(C)C,8.4
19,N[C@@H]1CCC[C@@H](Oc2ccc(F)cc2Oc2ccccc2)[C@@H]1O,-14.7
20,O=C(N[C@H]1CN(c2ccncc2)C[C@@H]1C1CC1)C1CCOCC1,6.471
21,Cc1cnc2n(c1=O)C(CC(=O)NCc1ccco1)CS2 (centres undefined),22.84
22,CCSc1nnc(N(CCC#N)CCC#N)s1,19.26

row,SMILES,Percent Effect [%]
1,NC(=O)c1cnc(NC2CCN(c3ccccc3)CC2)c(Cl)c1,48.08
2,COc1ccc(-c2nc(CN3CC(n4cc(C)cn4)C3)no2)cc1,55
3,CC(C)n1ccc(-c2cc(C(=O)N3CCN(C)CC3)c3ccccn23)n1.O=C(O)C(F)(F)F,-46.58
4,CCNC(=O)[C@@H]1C[C@@H](NC(=O)Cc2ccncc2)CN1Cc1ccsc1,31.97
5,CCn1cnnc1C1CCN(C(=O)c2cccc(C)c2C)CC1,-30.53
6,OCCc1cc(C2CCCN2c2ncccn2)n[nH]1 (centres undefined),5.746
7,CC(CNC(=O)Nc1ccc(F)cc1-n1cccc1)N1CCOCC1 (centres undefined),31.56
8,O=C(Nc1ccccc1)c1ccc(NCc2ccncc2)nn1,71.71
9,Cc1cc(CNc2ccc3nc(C)sc3c2)no1,23.73
10,O=C(c1ccncc1)N1CCCC(C2=Nc3ccccc3S(=O)(=O)N2)C1 (centres undefined),43.45
11,COc1ccc(OC)c(CN(Cc2ccco2)Cc2[nH]cnc2C)c1.O=C(O)CC(O)(CC(=O)O)C(=O)O,50.25
12,CCCS(=O)(=O)N1CCN(Cc2ccco2)CC1.O=C(O)C(=O)O,-8.655
13,COc1ccc(Cl)cc1S(=O)(=O)N(C)CC(=O)Nc1ccccc1,28.1
14,CCOCCNC1(c2ccc(Cl)cc2)CCOCC1,-7.005
15,Cc1noc(NC(=O)c2ccccc2)n1,-1.268
16,COCc1cccc(NCc2cccnc2)c1,-54.85
17,COCCn1ccc2c(C(=O)Nc3nc4c(s3)CCC4)cccc21,15.95
18,Cc1nc(-n2nc(-c3cccs3)cc2N)[nH]c(=O)c1C,75.1
19,Cl.c1ccc(CCNc2cccc(C3CCCNC3)n2)cc1 (centres undefined),12.44
20,CC(C)C[C@@H]1N[C@H](C(=O)NC(C)C)Cc2c[nH]c3cccc1c23,22.96
